Screening results from PubChem.
Only some compounds are listed: those with a hit (about 3.8% of all), similar ones and a draw of the others.
TGFb inhibitor: qHTS for Inhibitors of TGF-b. AID 588855, 2011. Potency, µM (doses to about 46.1 µM), inactives show top-dose activity, negative = inhibition, most hits filed as inhibitors. actives 1.2% (n = 410,000). HepG2 CAGA-GFP TGF-b/SMAD3 reporter, GFP fluorescence, 18 h; TGF-beta stimulated, 500 pg/mL final; further: on the % scale 0 is the no-effect control and ±100 the full control effect; nearly all actives have a fitted effect of over 65% in size
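TGF-beta reporter screen: HEPG2 CAGA-GFP, 1% FBS, 500 pg/mL TGF-beta final, 18 h; per-cell GFP summed per well; curves fitted and categorized by class.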
A549 viability: Nrf2 qHTS screen for inhibitors: counterscreen for cytotoxicity; A549 ARE-Fluc cells, CellTiter-Fluor viability, 18-24 h; Potency, µM (series often up to 46 µM), inactives show at the top dose activity change, negative = cytotoxicity, most hits filed as inhibitors; actives 0.16% (n = 390,000); AID 504648, 2011; further: on the % scale 0 is the no-effect control and ±100 the full control effect
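A549 ARE_Fluc cells in 5% FBS OPTI-MEM were exposed to compounds in concentration-response for 18-24 h at 37 deg C. Viability was read by CellTiter-Fluor fluorescence (Ex 405/Em 525) after 30 min, before the luciferase read.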
S2 tox: Viability Counterscreen for Primary qHTS for Inhibitors of ATXN expression. S2 cells (HEK-293 line with an ATXN2-luciferase reporter) viability, CellTiter-Fluor protease fluorescence, 24 h. Potency, µM (series often up to 56.7 µM), usual class: cytotoxic. actives 0.49% (n = 400,000). AID 651635, 2014; further: nearly all actives have a fitted effect of over 40% in size
HepG2 tox: qHTS for Inhibitors of TGF-b: Cytotox Counterscreen. HepG2 CAGA-GFP viability, ATP luminescence, 18 h. Potency, µM (series often up to 46.1 µM), for inactives: top-dose activity change, negative = cytotoxicity, hits mostly cytotoxic. actives 0.76% (n = 410,000)
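HepG2 CAGA-GFP cells (1000/well, DMEM with 1% FBS) received compound, then TGF-beta at 500 pg/mL final, and were incubated 18 hours at 37 degrees C. Viability was read by CellTiter-Glo luminescence. Media-only wells were set as complete cell-killing and DMSO as no toxicity.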
ATXN2 expr inh: Primary qHTS for Inhibitors of ATXN expression; HEK-293 ATXN2-luciferase reporter, luminescence, 24 h; Potency, µM (doses to about 57 µM), for inactives: top-dose activity change, negative = inhibition, usual class: inhibitors; actives 0.72% (n = 360,000); AID 1745845, 2022; further: on the % scale 0 is the no-effect control and ±100 the full control effect; nearly all actives have a fitted effect of over 55% in size
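ATXN2-luciferase reporter cells (luciferase flanked by upstream and downstream ATXN2 gene portions) were treated 24 h at 37 °C with compounds at up to 57 uM. SteadyGlo luminescence gave expression; GF-AFC fluorescence gave viability.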
Nrf2 block: Nrf2 qHTS screen for inhibitors. A549 ARE-Fluc reporter, luciferase luminescence, 18-24 h. actives 2.1% (n = 360,000). AID 504444, 2011. Potency, µM (top dose mostly 46 µM), for the others: top-dose activity change, negative = inhibition, hits mostly inhibitors; further: on the % scale 0 is the no-effect control and ±100 the full control effect; nearly all actives have a fitted effect of over 60% in size
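Nrf2 function is reported as luminescence of an ARE-controlled luciferase in A549 cells. Compounds were tested at several concentrations, and a CellTiter-Fluor read on the same wells flagged cytotoxicity.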
Starred values were filed as active, the others as inactive; i = inactive; ? = inconclusive; · = not tested or not shown. The call rests on the fitted dose curve; in most records, active means well fitted curve in the direction sought with a large enough effect; inconclusive means small, poorly fitted or top-dose-only effect, or another doubt; inactive means no such curve, though single readings can be large; an effect the other way counts as inactive or inconclusive. Potency means the concentration at half of the fitted maximal effect.

SMILES | TGFb inhibitor | A549 viability | S2 tox | HepG2 tox | ATXN2 expr inh | Nrf2 block
NS(=O)(=O)c1ccc(NC2=CC(=O)C(=O)c3ccccc32)cc1 | 8.9µM* | 0% | i | -55% | ? | -27%
CC1CCCN(c2ccc(C(=O)Nc3ccc4c(c3)OCO4)cc2[N+](=O)[O-])C1 (stereo unspecified) | 0% | -5% | i | -2% | 8% | ?
Cc1nc(N2CCOCC2)c2cc(-c3ccccc3)sc2n1 | 30% | ? | i | -59% | 0% | -2%
O=C(Nc1cc2c(cc1Cl)-c1ccc([N+](=O)[O-])cc1C2=NO)C(F)(F)F | ? | -6% | i | -93% | -32% | 4%
CC1CCN(S(=O)(=O)c2ccc(C(=O)Nc3nnc(-c4ccco4)o3)cc2)CC1 | -20% | 0% | i | -11% | ? | 8.2µM*
Fc1ccc(N2C(=S)SC(=Nc3ccccc3)C2=Nc2ccccc2)cc1 | 3% | 0% | i | -11% | 19% | 1%
CC1(C)CC(=O)C(N=Nc2ccc(C(F)(F)F)cc2[N+](=O)[O-])=C(O)C1 | 13µM* | -2% | ? | -57% | ? | -4%
O=C(NCc1ccccc1)c1cccc(COc2ccc3c(c2)CCC3)c1 | 2% | 5% | i | -10% | 0% | ?
COc1cc(C(CC(=O)Nc2cc(C)ccc2C)N2Cc3ccccc3C2=O)cc(OC)c1OC (stereo unspecified) | -3% | -3% | i | -9% | 13% | 24%
COc1ccc(CN(Cc2ccccc2)C(=O)c2ccccc2)cc1COc1ccc(NC(C)=O)cc1 | · | -18% | · | · | · | 23µM*
O=C(Nc1ccc(Oc2ccccc2)cc1)C1CCN(S(=O)(=O)c2ccccc2)CC1 | -14% | -14% | ? | -36% | -34% | 21µM*
Cc1ccc(/C=C/c2nc3ccccc3[nH]2)cc1 | ? | -1% | · | -100% | · | ·
CCOC(=O)c1csc(NC(=O)c2ccc(OCC)cc2)n1 | -30% | -23% | i | -17% | ? | 21µM*
COC(=O)c1ccccc1NC(=O)c1nc(S(=O)(=O)Cc2ccccc2F)ncc1Cl | -2% | 3% | i | 4% | 9% | ?
CC(=O)N1c2ccc(S(=O)(=O)N3CCC(C(=O)N4CC(C)CC(C)C4)CC3)cc2CC1C (stereo unspecified) | -1% | 2% | i | 3% | 0% | 1%
Cc1c(CCC(=O)O)c(=O)oc2cc3occ(-c4ccc(F)cc4)c3cc12 | 15% | 4% | i | -48% | -1% | 4%
COc1ccc(CC(N)c2csc(NC(=O)c3ccc(OC)cc3)n2)cc1 (stereo unspecified) | ? | · | i | -30% | -37% | ·
COc1cc(OC)c2c(-c3cccc(-c4ccc(N(C)C)cc4)c3)cc(=O)oc2c1 | 1.1µM* | -11% | i | -7% | 1% | ?
c1ccc(CN2CCN(c3nc4ccccc4c4ccccc34)CC2)cc1 | ? | 1% | i | -8% | -10% | -16%
Cc1ccc(C(=O)Nc2ccc3c(c2)OCCO3)cc1 | 17% | 4% | i | -26% | 13µM* | ?
Cc1cc(N/N=C/c2ccccc2O)c2ccccc2n1 | ? | -22% | ? | -39% | 16µM* | 18µM*
CC(O)CNc1nc2c(c(=O)n(C)c(=O)n2C)n1Cc1cccc(Br)c1 (stereo unspecified) | -28% | -13% | i | -41% | 1% | 16µM*
Cc1cc(/C=C2/SC(=S)N(c3cccc(Cl)c3)C2=O)c(C)n1-c1cccnc1 | ? | -15% | ? | -4% | -2% | ?
COC(=O)c1ccc(Cn2cnc3c(cnn3-c3ccc(F)cc3)c2=O)o1 | -11% | -1% | i | -12% | 9% | 2%
Cc1ccc(C)c(NS(=O)(=O)c2cc(C(N)=O)ccc2C)c1 | -2% | 12% | i | -6% | 7% | -22%
SMILES | TGFb inhibitor | A549 viability | S2 tox | HepG2 tox | ATXN2 expr inh | Nrf2 block
COc1ccc(Cl)cc1Nc1sc(C(=O)c2ccccc2)c(N)c1C(=O)Nc1ccccc1 | 16µM* | 1% | ? | -33% | -10% | ·
O=C(Nc1ccccc1OC(F)F)c1cc2c(s1)CCC2 | -9% | 6% | i | -20% | · | ?
CCOC(=O)c1cccc(NC(=O)c2ccc(N(C)C)cc2)c1 | -6% | -6% | i | 8% | -27% | 16µM*
Cc1ccc(C(=O)Nc2cccc(C(=O)O)c2)cc1 | 5% | 15% | i | -24% | 2.5µM* | ?
COc1cccc(C(=O)Nc2nc(-c3ccc4c(c3)OCO4)cs2)c1 | ? | -23% | ? | -12% | ? | 13µM*
O=C(CNC(=O)C(c1ccccc1)c1ccccc1)N/N=C\c1ccc(C(=O)O)cc1 | 10% | -2% | i | 39% | · | 3%
CC(C)(C)c1ccc(C(=O)NCC(=O)N2CCCCCC2)cc1 | -10% | -14% | i | -4% | 26% | 7%
CCc1ccccc1NC(=O)c1ccc([N+](=O)[O-])s1 | 11µM* | -22% | i | 11µM* | ? | -21%
CCCOC(=O)N[C@@H]1C(=O)N2C(C(=O)OCCC)=C(C)CS[C@H]12 | -10% | 0% | i | -26% | -3% | -3%
COc1ccccc1Nc1c2ccccc2nc2ccccc12 | ? | ? | · | -28% | -15% | 15µM*
CCOC(=O)C1(Cc2ccccc2C(F)(F)F)CCN(C2CCN(C(C)=O)CC2)CC1 | 0% | 1% | i | -14% | 4% | 10%
CC1(C)OC2CC3C4CCC5=CC(=O)CCC5(C)C4(F)C(O)CC3(C)C2(C(=O)CO)O1 (stereo unspecified) | 41% | -7% | i | 8% | -17% | 0.0052µM*
COc1ccc(Cl)cc1CN1C(=O)NC2(CCCCCC2)C1=O | 0% | -1% | i | -8% | -8% | ?
Oc1cccc(Nc2c3ccccc3nc3ccccc23)c1 | ? | ? | · | -43% | · | 23µM*
COc1nc(Nc2ccc(O)cc2)nc(OC(C(F)(F)F)C(F)(F)F)n1 | ? | -25% | i | -64% | 0% | ?
CN(C)c1ccc(/C=C/c2cncc3ccccc23)cc1 | 3% | · | · | -2% | · | ·
